Experimental data: PubChem BioAssay (NCATS)
Records with an inconclusive call do not appear. Activity calls are given as the source filed them. Calls come from the whole dose curve; as a rule, active = well fitted inhibition curve with a large enough effect; inconclusive = small, poorly fitted or top-dose-only effect; inactive = flat fitted curve, though single readings scatter.

Test: qHTS for Inhibitors of Plasmodium falciparum (DD2) proliferation (AID 504314);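 note: parasite DNA measured by SYBR Green fluorescence after red cell lysis; plate controls were DMSO vehicle for no effect and artemisinin wells for full effect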
Conditions: P. falciparum Dd2 in erythrocytes, SYBR Green growth, 72 h; series mostly up to 6.11 µM
Method in brief: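 Erythrocytes infected with P. falciparum (0.3% parasitemia, 2.5% hematocrit final) were incubated with compounds for 72 h at 37C, 5% CO2. Parasite DNA was detected by SYBR Green I fluorescence after saponin/Triton lysis, normalized to artemisinin (0.29 uM) and DMSO controls.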

Potency, inactive:
COC(=O)c1cc(C(=O)OC)n2c(C)cc3ccccc3c12, Cc1cc2c(c(=O)o1)[C@H]1O[C@](c3ccsc3)(Cc3c1ccc1ccccc31)O2, CCCC[C@]12Cc3cc(C#N)ccc3[C@H](O1)c1c(cc(C)n(-c3ccccc3)c1=O)O2, CC1(C)OCC([C@H](O)C2=CCCCC2=O)CO1, C[C@@H]1CC2CCCC2[C@]2(O1)C(=O)Nc1ccccc12 (stereo partly drawn), COC(=O)[C@H]1[C@@H](c2ccccc2)NC(=O)N(CCc2cc(OC)c(OC)c(OC)c2)[C@@H]1C, CCOC(=O)CCN1C(=O)[C@@H]2[C@H]3[C@H](O)[C@H](O)CC(=NNC(=O)OCc4ccccc4)[C@@H]3CC[C@H]2C1=O, COc1ccc([C@]23Cc4cc(C#N)ccc4[C@H](O2)C2=C(CC4(CCCCC4)OC2=O)O3)cc1, C#CCCCON=C1C[C@@H](O)[C@H](O)[C@H]2[C@@H]3C(=O)N(Cc4ccccc4)C(=O)[C@@H]3CC[C@H]12, COc1ccc(O[C@H]2C=C[C@@H](c3ccccc3)O[C@H]2COC(=O)CCC(C)=NOC[C@@H](O)COCc2ccco2)cc1, O[C@H](CC#CCOc1ccccc1)COCc1ccccc1

activity, negative = inhibition, inactive:
C[C@H]1Cc2c(COc3ccccc3)nc3c(c2CO1)CN(S(=O)(=O)c1ccc2c(c1)OCCN2C)CC3 -3.65% [at 1.12 µM], COC(=O)CCC(=O)OC1(C)C(=O)C=C2C=C(C3CC3)N(c3ccc(CO)cc3)C=C2C1=O (stereo not drawn) -5.46% [at 1.12 µM]
